According to PubChem BioAssay AID1159580 (chemical genetic matrix, 2015):
About 2,000 (36%) of roughly 5,500 compounds were called active. Another 18% or so got no clear call; they are omitted. Cut-off read from the data, not from the text of the source: active = normalized growth mostly below about 0.91 (no sharp cut-off); inconclusive = no clear call, values can overlap the other calls; inactive = mostly above about 0.92. Some of the results follow.

Assay: chemical genetic growth profiling, strain panel (AID 1159580);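 note: tested at 20 µM; growth read once vehicle control cultures reached saturation at 30 °C; 1 = growth at the plate median or of vehicle wells; lower values mean less growth of the strain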
Conditions: S. cerevisiae deletion strains, growth OD
[1] = locus YHR030C, strain SLT2, hits give low values
[2] = locus YHR079C, strain IRE1, hits give low values
[3] = locus YJL095W, strain BCK1, hits give low values
[4] = locus YJR066W, strain TOR1, hits give low values
[5] = locus YLR113W, strain HOG1, hits give low values
[6] = locus YNL183C, strain NPR1, hits give low values
[7] = locus YOR231W, strain MKK1, hits give low values
[8] = locus YPL256C, strain CLN2, hits give low values

Measured: normalized growth

O=C(NC(=O)c1c(F)cccc1F)Nc1cc(Cl)c(OC(F)(F)C(F)C(F)(F)F)cc1Cl (stereo unspecified)
inactive: locus YAL021C, strain ccr4, hits give low values 0.983 | locus YAL026C, strain drs2, hits give low values 0.987 | locus YAL030W, strain snc1, hits give low values 0.998 | locus YBL061C, strain skt5, hits give low values 0.974 | locus YBR009C, strain hhf1, hits give low values 0.997 | locus YBR023C, strain chs3, hits give low values 0.981 | locus YBR171W, strain sec66, hits give low values 0.987 | locus YBR231C, strain swc5, hits give low values 0.977 | locus YBR279W, strain paf1, hits give low values 0.988 | locus YCL011C, strain gbp2, hits give low values 0.987 | locus YCL016C, strain dcc1, hits give low values 0.988 | locus YCL061C, strain MRC1, hits give low values 0.989 | locus YCL069W, strain vba3, hits give low values 0.99 | locus YCR088W, strain abp1, hits give low values 0.988 | locus YDL005C, strain med2, hits give low values 0.984 | locus YDL040C, strain nat1, hits give low values 0.98 | locus YDR001C, strain nth1, hits give low values 0.991 | locus YDR069C, strain doa4, hits give low values 0.989 | locus YDR137W, strain rgp1, hits give low values 0.988 | locus YDR159W, strain sac3, hits give low values 1 | locus YDR195W, strain ref2 1.01 | locus YDR297W, strain sur2, hits give low values 0.978 | locus YDR334W, strain swr1, hits give low values 0.981 | locus YDR335W, strain msn5, hits give low values 0.99 | locus YDR392W, strain spt3, hits give low values 0.98 | locus YEL003W, strain gim4, hits give low values 1.01 | locus YEL037C, strain rad23, hits give low values 0.991 | locus YEL061C, strain CIN8 (second series), hits give low values 0.995 | locus YER015W, strain faa2, hits give low values 0.983 | locus YER016W, strain bim1, hits give low values 0.996 | locus YER111C, strain swi4, hits give low values 0.982 | locus YER155C, strain BEM2 (second series), hits give low values 0.998 | locus YFR010W, strain ubp6, hits give low values 0.986 | locus YGL167C, strain pmr1, hits give low values 0.977 | locus YGL173C, strain kem1, hits give low values 0.999 | locus YGL227W, strain vid30, hits give low values 0.997 | locus YGL240W, strain doc1, hits give low values 0.99 | locus YGL253W, strain hxk2, hits give low values 0.987 | locus YHR013C, strain ard1, hits give low values 0.96 | locus YHR027C, strain rpn1, hits give low values 0.996 | [1] 1.04 | [2] 1.03 | locus YHR142W, strain chs7, hits give low values 0.997 | locus YJL092W, strain hpr5, hits give low values 0.993 | locus YJL095W, strain BCK1 (second series), hits give low values 0.986 | [3] 1.04 | locus YJL115W, strain asf1, hits give low values 0.987 | locus YJL129C, strain trk1, hits give low values 0.988 | locus YJL154C, strain vps35, hits give low values 0.985 | locus YJL164C, strain tpk1, hits give low values 0.988 | locus YJL166W, strain qcr8, hits give low values 0.995 | locus YJL187C, strain SWE1, hits give low values 0.986 | [4] 0.977 | locus YKL160W, strain elf1, hits give low values 0.983 | locus YKR026C, strain gcn3, hits give low values 0.989 | locus YKR091W, strain srl3, hits give low values 0.989 | locus YLL001W, strain dnm1, hits give low values 0.996 | locus YLL026W, hits give low values 0.995 | locus YLL041C, strain sdh2, hits give low values 0.994 | locus YLR027C, strain aat2, hits give low values 0.993 | [5] 1.01 | locus YLR221C, strain rsa3, hits give low values 0.984 | locus YLR258W, strain gsy2, hits give low values 0.999 | locus YLR262C, strain YPT6 (second series), hits give low values 0.995 | locus YLR320W, strain mms22, hits give low values 0.981 | locus YLR342W, strain FKS1, hits give low values 0.985 | locus YLR357W, strain rsc2, hits give low values 0.994 | locus YLR370C, strain arc18, hits give low values 0.986 | locus YLR384C, strain iki3, hits give low values 0.976 | locus YML120C, strain ndi1, hits give low values 0.987 | locus YMR058W, strain fet3, hits give low values 0.994 | locus YMR125W, strain sto1, hits give low values 0.979 | locus YMR129W, hits give low values 0.997 | locus YMR205C, strain PFK2, hits give low values 0.982 | locus YMR231W, strain pep5, hits give low values 1 | locus YNL071W, strain lat1, hits give low values 0.992 | [6] 0.973 | locus YNL209W, strain ssb2, hits give low values 0.978 | locus YNL248C, strain rpa49, hits give low values 0.991 | locus YNL322C, strain KRE1 (second series), hits give low values 0.993 | locus YNR049C, strain mso1, hits give low values 0.986 | locus YOR001W, strain rrp6, hits give low values 0.987 | locus YOR070C, strain gyp1, hits give low values 0.989 | locus YOR080W, strain dia2, hits give low values 0.991 | locus YOR083W, strain WHI5, hits give low values 0.988 | locus YOR106W, strain vam3, hits give low values 0.994 | [7] 0.992 | locus YOR265W, strain rbl2, hits give low values 0.985 | locus YOR270C, strain vph1, hits give low values 0.987 | locus YOR290C, strain snf2, hits give low values 0.977 | locus YPL051W, strain arl3, hits give low values 0.997 | locus YPL078C, strain atp4, hits give low values 0.99 | locus YPL106C, strain sse1, hits give low values 0.976 | locus YPL240C, strain hsp82, hits give low values 0.984 | [8] 1.03

O=C(Nc1cccc(C(F)(F)F)c1)Oc1ccc(F)cc1Cl
active: [1] 0.822 | [5] 0.762 | [8] 0.778
inactive: locus YAR019C, strain CDC15, hits give low values 0.977 | locus YBL105C, strain PKC1, hits give low values 0.977 | locus YBR135W, strain CKS1, hits give low values 0.982 | locus YBR136W, strain MEC1, hits give low values 0.98 | locus YBR160W, strain CDC28, hits give low values 0.979 | locus YDL017W, strain CDC7, hits give low values 0.985 | locus YDL028C, strain MPS1, hits give low values 0.977 | locus YDL101C, strain DUN1, hits give low values 0.992 | locus YDL108W, strain KIN28, hits give low values 0.97 | locus YDL132W, strain cdc53, hits give low values 0.974 | locus YDL214C, strain PRR2, hits give low values 0.978 | locus YDR052C, strain DBF4, hits give low values 0.985 | locus YDR054C, strain cdc34, hits give low values 0.975 | locus YDR226W, strain ADK1, hits give low values 0.975 | locus YDR477W, strain SNF1, hits give low values 0.993 | locus YER123W, strain YCK3, hits give low values 0.965 | locus YER133W, strain GLC7, hits give low values 0.983 | locus YFL009W, strain cdc4, hits give low values 0.974 | locus YFL029C, strain CAK1, hits give low values 0.977 | locus YFR003C, strain YPI1, hits give low values 0.982 | locus YFR019W, strain FAB1, hits give low values 0.987 | locus YFR028C, strain CDC14, hits give low values 0.98 | locus YGR040W, strain KSS1, hits give low values 0.977 | locus YGR052W, strain FMP48, hits give low values 1 | locus YGR092W, strain DBF2, hits give low values 0.951 | [2] 0.87 | locus YHR082C, strain KSP1, hits give low values 1.1 | locus YHR205W, strain SCH9, hits give low values 0.951 | locus YIL147C, strain SLN1, hits give low values 0.975 | [3] 0.955 | locus YJL128C, strain PBS2, hits give low values 0.947 | locus YJL157C, strain FAR1, hits give low values 0.98 | locus YJR016C, strain ILV3, hits give low values 0.984 | locus YJR066W, strain TOR1 (second series), hits give low values 0.938 | [4] 1.04 | locus YKL048C, strain ELM1, hits give low values 1 | locus YKL067W, strain YNK1, hits give low values 1.01 | locus YKL101W, strain HSL1, hits give low values 0.983 | locus YKL193C, strain SDS22, hits give low values 0.983 | locus YKL203C, strain TOR2, hits give low values 1.02 | locus YLR133W, strain CKI1, hits give low values 0.976 | locus YLR403W, strain SFP1, hits give low values 0.964 | locus YML070W, strain DAK1, hits give low values 0.979 | locus YMR001C, strain CDC5, hits give low values 0.984 | locus YMR205C, strain PFK2 (second series), hits give low values 1 | locus YMR277W, strain FCP1, hits give low values 0.977 | locus YNL006W, strain LST8, hits give low values 0.976 | locus YNL020C, strain ARK1, hits give low values 0.967 | locus YNL161W, strain CBK1, hits give low values 0.983 | [6] 0.998 | locus YNL207W, strain RIO2, hits give low values 0.972 | locus YNL222W, strain SSU72, hits give low values 0.973 | locus YNL307C, strain MCK1 (second series), hits give low values 0.982 | locus YOL078W, strain AVO1, hits give low values 0.983 | locus YOL136C, strain PFK27, hits give low values 0.969 | locus YOR061W, strain CKA2, hits give low values 0.983 | locus YOR119C, strain RIO1, hits give low values 1.05 | [7] 0.912 | locus YOR329C, strain SCD5, hits give low values 0.979 | locus YPL031C, strain PHO85, hits give low values 0.97 | locus YPL153C, strain RAD53, hits give low values 0.974 | locus YPL204W, strain HRR25, hits give low values 0.992 | locus YPL209C, strain IPL1, hits give low values 0.979 | locus YPR025C, strain CCL1, hits give low values 0.979 | locus YPR106W, strain ISR1, hits give low values 0.99 | locus YPR111W, strain DBF20, hits give low values 0.964 | strain NNK1, hits give low values 0.989 | strain TSCII, hits give low values 0.972
